Laboratory results taken from PubChem BioAssay.
“And” between values parts separate entries of the source, which are not always exact repeats. Identical values can stand only once. The source made the active and inactive calls. No rule for the calls is given here.

System: Aerobactin synthetase IucA (Klebsiella pneumoniae hvKP1)
Experiment: IucA enzyme inhibition, primary screen, biochemical, Spectrum library (AID 1346200);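 also: 100% = wells without compound and 0% = wells lacking enzyme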
Conditions: malachite green pyrophosphate, A620, at 8 µM, stronger effect = lower value

SMILES | activity remaining
COc1ccc2ccc(=O)oc2c1 | 114% (inactive)
COC(=O)C1=CO[C@@H](O[C@@H]2O[C@H](CO)[C@@H](O)[C@H](O)[C@H]2O)[C@H]2C1C(=O)C[C@@H]2C (stereo not given in full) | 112% (inactive)
O=C(NCO)c1cccnc1 | 113% (inactive)
CC(CCC(=O)O)[C@H]1CCC2C3CC[C@@H]4C[C@H](O)CC[C@]4(C)C3C[C@H](O)[C@@]21C (stereo not given in full) | 116% (inactive)
CCOC(=O)[C@H](CCc1ccccc1)N[C@H](C)C(=O)N1C2CCCCC2C[C@H]1C(=O)O (stereo not given in full) | 119% (inactive)
CN(C)CCN(Cc1ccccc1)c1ccccn1 | 109% (inactive)
OC[C@@H](O)[C@@H](O[C@@H]1O[C@H](CO)[C@@H](O)[C@H](O)[C@H]1O)[C@H](O)[C@@H](O)CO | 96.4% (inactive)
CC(C)CCCC(C)C1CCC2C3C[C@@H](O)[C@@]4(O)C[C@@H](O)CC[C@]4(C)C3CC[C@]12C (stereo not given in full) | 123% (inactive)
C1N2CN3CN1CN(C2)C3 | 104% (inactive)
C=C1C2CC[C@@]3(C)[C@H](c4ccoc4)OC(=O)C[C@]13O[C@H]1C[C@H](OC(C)=O)C(C)(C)[C@H](CC(=O)OC)[C@@]21C | 98.7% (inactive)
O=C(Cc1cccs1)NC1C(=O)N2C(C(=O)[O-])=C(C[n+]3ccccc3)CSC12 (stereo not given) | 109% (inactive)
COc1ccc2cc(CCC(C)=O)ccc2c1 | 99.8% (inactive)
CC(C)NCC(O)c1ccc(O)c(O)c1 (stereo not given) | 82.7% (inactive)
CC(=O)O[C@H]1C[C@@H](OC(C)=O)C(C)(C)C2C[C@@H](O)[C@]3(C)C(CC[C@@]4(C)[C@H](c5ccoc5)OC(=O)[C@H]5O[C@]543)[C@]21C (stereo not given in full) | 94.5% (inactive)
CO/N=C1\CN(c2nc3c(cc2F)c(=O)c(C(=O)O)cn3C2CC2)CC1CN (stereo not given) | 106% (inactive)
COC(=O)[C@@H]1OC(=O)[C@H]2O[C@@]23[C@@]1(C)CCC1[C@@]2(C)CCC(=O)C(C)(C)C2C[C@@H](OC(C)=O)[C@]13C (stereo not given in full) | 109% (inactive)
CC(=O)Oc1cccc(C(=O)O)c1OC(C)=O | 120% (inactive)
CC(=O)OCC(=O)[C@@]1(O)CCC2C3CCC4=CC(=O)C=CC4(C)C3[C@@H](O)C[C@@]21C (stereo not given in full) | 81.1% (inactive)
CC(C)CCCC(C)N (stereo not given) | 121% (inactive)
CC1(C)S[C@@H]2[C@H](NC(=O)[C@@H](N)c3ccc(O)cc3)C(=O)N2[C@H]1C(=O)O | 99.8% (inactive)

SMILES | activity remaining
COc1ccc(/C=C/C(=O)O)cc1OC | 110% (inactive) and 92.7% (inactive)
CCCCCC1C(=O)CCC1CC(=O)OC (stereo not given) | 118% (inactive)
COC(=O)C[C@@H]1C2(C)C(=O)[C@@H](CC3=C4CC(O)O[C@@H](c5ccoc5)[C@]4(C)CCC32)[C@H](O)C1(C)C (stereo not given in full) | 128% (inactive)
CC1=C(C(=O)O)N2C(=O)[C@@H](NC(=O)C(N)c3ccccc3)[C@H]2SC1 (stereo not given in full) | 104% (inactive)
CN[C@@H]1[C@H](OC2[C@H](O[C@H]3[C@H](O)[C@@H](O)[C@H](N=C(N)N)[C@@H](O)[C@@H]3N=C(N)N)O[C@@H](C)[C@]2(O)C=O)O[C@@H](CO)[C@H](O)[C@H]1O (stereo not given in full) | 108% (inactive)
CC(=O)Oc1c2c(c3c(c1CC=C(C)C)O[C@]14C(=C[C@@H]5CC1C(C)(C)OC4(C/C=C(\C)C(=O)O)C5=O)C3=O)OC(C)(CCC=C(C)C)C=C2 (stereo not given in full) | 112% (inactive)
NC[C@H]1O[C@H](O[C@H]2[C@H](O)[C@@H](O[C@H]3O[C@H](CO)[C@@H](O)[C@H](N)[C@H]3O)[C@H](N)C[C@@H]2N)[C@H](N)C[C@@H]1O | 97% (inactive)
Cc1cccc2c3c(ccc12)C1=C(C(=O)C3=O)C(C)CO1 (stereo not given) | 114% (inactive)
C[C@@H]1CC[C@@]2(OC1)OC1CC3C4CC=C5C[C@@H](O)CC[C@]5(C)C4CC[C@]3(C)C1[C@@H]2C (stereo not given in full) | 104% (inactive)
CC(C)(N=NC(C)(C)C(=N)N)C(=N)N | 105% (inactive)
CC1(C)O[C@@H]2CC3C4C[C@H](F)C5=CC(=O)C=C[C@]5(C)[C@@]4(F)[C@@H](O)C[C@]3(C)[C@]2(C(=O)CO)O1 (stereo not given in full) | 99.1% (inactive)
CC(C)(Oc1ccc(Cl)cc1)C(=O)O | 122% (inactive)
Nc1ccc(S(=O)(=O)Nc2ccccn2)cc1 | 97.8% (inactive)
CC(=O)OCC(OC(C)=O)C(OC(C)=O)C(OC(C)=O)C(OC(C)=O)C(COC(C)=O)OC(C)=O (stereo not given) | 103% (inactive)
COc1cc(O)c(C(=O)/C=C/c2ccc(O)c(OC)c2)c(OC)c1 | 77.4% (inactive)
CC/C(=C(/CC)c1ccc(O)cc1)c1ccc(O)cc1 | 104% (inactive)
N[C@@H](Cc1cc(I)c(Oc2ccc(O)c(I)c2)c(I)c1)C(=O)O | 125% (inactive)
Cc1ccc(C(=O)C(C)CN2CCCCC2)cc1 (stereo not given) | 113% (inactive)
Nc1ccc(C(=O)O)c(O)c1 (tested in a mixture with another compound) | 86.3% (inactive)
Nc1ccc(C(=O)NCC(=O)O)cc1 | 111% (inactive)
